Out of some 340,000 compounds screened, about 2,000 (0.59%) were called active. This is one part of a sample in which actives are shown more often than they occur. Rule as the data show it: active = activation mostly above about 9.5% (no sharp cut-off); inactive = mostly below about 7.6%.

The target of the test is 5-hydroxytryptamine receptor 5A (Homo sapiens) (UniProt P47898). The test can be described thus: HTR5A agonists in luminescence cell assay, primary screen, counter-screen for OPRM1-OPRD1 heterodimer agonist project, full-deck HTS (AID 504692).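 Also: 0% = cells with vehicle only and 100% = reference agonist.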 The following applies: cell-based, at 9.3 µM, active compounds read high. Background: Counterscreens check selectivity or assay interference.
Chain of 5-hydroxytryptamine receptor 5A (Homo sapiens) (P47898 whole entry, looked up): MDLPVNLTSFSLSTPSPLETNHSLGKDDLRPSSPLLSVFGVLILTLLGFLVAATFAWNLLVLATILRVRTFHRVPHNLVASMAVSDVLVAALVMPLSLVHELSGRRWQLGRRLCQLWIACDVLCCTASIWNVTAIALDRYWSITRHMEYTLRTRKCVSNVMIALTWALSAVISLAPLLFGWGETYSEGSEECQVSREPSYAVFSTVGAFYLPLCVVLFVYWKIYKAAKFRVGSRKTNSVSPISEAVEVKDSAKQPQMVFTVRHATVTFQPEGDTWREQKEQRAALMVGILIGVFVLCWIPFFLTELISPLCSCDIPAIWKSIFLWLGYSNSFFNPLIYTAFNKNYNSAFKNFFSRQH
As to `CCN(CC)S(=O)(=O)c1cccc(NC(=O)c2ccc(S(=O)(=O)N3CCCC3)cc2)c1`, the activation was 13.2% (active). In the case of `CC(C)(C)c1ccc(C(=O)N2CCC(C(=O)N3CCCCC3)CC2)cc1`, the activation was 5.42% (inactive). `CCCCCOC(=O)c1ccc(N2C(=O)C3C4C=CC(C4)C3C2=O)cc1` (configuration not stated): the activation was -1.59% (inactive). For the molecule `O=C(NC1CCCC1)c1cc(-c2ccccc2)on1`, the activation was -5.2% (inactive).

On to `Cc1ccc(NC(=S)NC(NC(=O)Cc2cccc3ccccc23)C(Cl)(Cl)Cl)cc1` (configuration not stated), for which the activation is 26.7% (active).

For `O=C(NCCCN1CCCC1=O)c1ccc(S(=O)(=O)Nc2ccccc2)cc1`, the activation was -1.42% (inactive). Next, `COc1ccc(C2CC(c3cccs3)=Nc3ccccc3S2)cc1OC` (configuration not stated): 0.29% (inactive); `CCOC(=O)c1c(-c2ccc(C)cc2C)csc1NC(=O)CSc1nnnn1C`: 0.24% (inactive); `CC(C)CCN1CCN(Cc2ccc(C(F)(F)F)cc2)CC1CCO` (configuration not stated): -0.94% (inactive). Turning to `Cc1ccc2sc(N(CCN(C)C)C(=O)/C=C/c3cccs3)nc2c1C`, the activation was 6.97% (inactive). `O=C(COc1ccccc1Cl)Nn1cnnc1`: the activation was 0.57% (inactive). Take `O=C1CCCC2=C1C(c1cccs1)n1nc(SCc3ccccc3)nc1N2` (configuration not stated): the activation was 1.85% (inactive).

With `O=C(CC1Nc2ccccc2NC1=O)Nc1ccccc1` (configuration not stated), the activation is 17% (active).

Turning to `CC(=O)Nc1ccc(N2C(=O)C3C4CC(=O)C(c5ccccc54)C3C2=O)cc1` (configuration not stated), the activation is -1.72% (inactive). As to `CCOc1ccc(CN(Cc2ccco2)C(c2cccs2)c2nnnn2C(C)(C)C)cc1` (configuration not stated), the activation was -2.19% (inactive). For `CC[C@]12c3[nH]c4ccc(Cl)cc4c3CCN1C(=O)[C@@H](CC(=O)NCCCOC)C[C@@H]2C(=O)N1CCN(C(=O)c2ccco2)CC1`, the activation was -0.61% (inactive). On to `CCc1c(C)c2c(C)[nH]nc2oc1=O`, for which the activation was 2.29% (inactive). Take `COc1cccc(OCC(O)CNC(=O)c2oc3c(C)c(C)ccc3c2C)c1` (configuration not stated): the activation is 0.14% (inactive). Next, `COc1ccc(-c2nc(CS(=O)(=O)CC(=O)NCc3cccc(Br)c3)c(C)o2)cc1`: 4.07% (inactive); `CCn1c2c(c3ccc(OC)cc31)CCCC2=O`: 2.01% (inactive). `Cn1c(CN2CCOCC2)nc2cc(NC(=O)c3ccc(Cl)cc3)ccc21`: the activation was 9.89% (inactive). With `CCOc1ccc(S(=O)(=O)NCCCn2ccnc2)cc1NC(C)=O`, the activation was 2.78% (inactive). Then `Cc1ccc(/C([O-])=C(/C(=S)NCc2ccco2)[n+]2ccccc2)cc1[N+](=O)[O-]`, with 0.24% (inactive). For the molecule `CCc1ccc(C(=O)NC(=S)Nc2ccccc2N2CCOCC2)cc1`, the activation is -3.97% (inactive). As for `COc1ccc(-c2cc(=O)oc3cc(OCC(=O)N[C@@H](Cc4c[nH]c5ccccc45)C(=O)O)ccc23)cc1`, the activation is -4.61% (inactive). With `O=S(=O)(c1ccc(Sc2nnc3ccccn23)nc1)N1CCOCC1`, the activation is 2.94% (inactive). As to `O=C(CCl)N(Cc1cccc([N+](=O)[O-])c1)c1cccc(Cl)c1`, the activation is 40.9% (active). Next, `C=C(C)CSc1nnc(-c2ccc(C)cc2)n1N`: -0.48% (inactive); `COCCCN1C(=O)c2ccc(C(=O)Nc3ccc(OC)cc3OC)cc2C1=O`: -0.44% (inactive); `CCOc1ccc(CN2CCN(Cc3ccc(C)o3)CC2CCO)cc1` (configuration not stated): -1.69% (inactive). Next, `CCCOc1ccc(C(=O)C(CCC(CNCC)C(=O)c2ccc(OCCC)cc2)CNCC)cc1` (configuration not stated): 19.9% (active). For `COc1cccc(OCc2nnc3n2N=C(c2ccccc2)C(CC(=O)O)S3)c1` (configuration not stated), the activation is 1.48% (inactive). For `CC(=O)c1cccc(OCc2cc(C(=O)NC(C)Cc3cccnc3)no2)c1` (configuration not stated), the activation is 2.99% (inactive).

As for `C/C=C/C(=O)OCC(=O)Nc1ccc(F)cc1Cl`, the activation was 6.73% (inactive).

With `COc1ccc(-c2cc(=O)oc3cc(OCC(=O)N(C)C4CCS(=O)(=O)C4)ccc23)cc1` (configuration not stated), the activation was 3.71% (inactive).

As for `Cc1nn(CC(=O)Nc2ccc3c(c2)OCO3)c(C)c1[N+](=O)[O-]`, the activation was 6.4% (inactive).

In the case of `Cc1ccc(C(=O)NC2CCN(C(=O)Nc3ccccc3Cl)CC2)cc1`, the activation is -0.54% (inactive). Consider `CC1=C(C)CC2C(=O)N(c3cccc4ccccc34)C(=O)C2C1` (configuration not stated), for which the activation was 1.96% (inactive). Take `COc1ccc(N2CCN(C(=O)Cn3cnc4sc(C)c(S(=O)(=O)N5CCOCC5)c4c3=O)CC2)cc1`: the activation was -1.42% (inactive). Then `O=C(Nc1ccccc1Cl)O/N=C(/c1ccccc1)c1ccccn1`, with 12.7% (active); and `CCOc1ncccc1C(=O)OCC(=O)N1c2ccccc2CC1C` (configuration not stated), with -1.04% (inactive); and `CC(C=Cc1ccccc1)=NNS(=O)(=O)c1ccc([N+](=O)[O-])cc1`, with 2.51% (inactive). In the case of `CCOc1ccc(CCNC(=O)C(CC)n2nc(C)n3c(cc4sccc43)c2=O)cc1OCC` (configuration not stated), the activation was 8.13% (inactive). Next, `CCSc1nc(O)c(C(c2cccc(OC)c2)c2c(O)nc(SCC)[nH]c2=O)c(=O)[nH]1`: 6.11% (inactive).

Consider `COc1ccc(CN2CCN(C(=O)CCC(=O)Nc3nnc(C(C)C)s3)CC2)cc1F`, for which the activation was 2.2% (inactive).

Turning to `CC(CNS(=O)(=O)c1ccc(Br)cc1)CN(C)C` (configuration not stated), the activation is 0.38% (inactive). For the molecule `Cc1ccccc1CN1CCN(CC(=O)NCc2ccccn2)C1=O`, the activation is 16.8% (active).

For `O=C(O)COc1ccc(/C=N/O)cc1Br`, the activation was 1.32% (inactive). Then `O=c1/c(=C/c2ccc(CNS(=O)(=O)c3ccccc3)o2)sc2n1CCN=2`, with -6.78% (inactive); and `Cc1cccc(C)c1OC(=O)CSc1nnc(-c2ccccc2)o1`, with 11% (active). Regarding `CCOC(=O)C(C)n1cnc2c(nnn2-c2ccc(F)cc2)c1=O` (configuration not stated), the activation is 0.23% (inactive). Turning to `COc1ccc(/C=C(\C#N)c2c[nH]c3ccccc23)cc1`, the activation was 19.6% (active).

On to `CC(=O)COc1ccc2c(-c3ccccc3)cc(=O)oc2c1`, for which the activation is 15.1% (active). For the molecule `CCCNC(=S)N1CCCC(c2nc3ccccc3[nH]2)C1` (configuration not stated), the activation is 2.29% (inactive). Regarding `COc1ccc(N)c(C)c1`, the activation was 0.27% (inactive). Take `CC1C(C)N(C(=O)CCl)c2ccccc2N1C(=O)CCl` (configuration not stated): the activation is 8.76% (active).

For the molecule `Cc1csc2nc(COC(=O)c3cccc(N(C)C)c3)cc(=O)n12`, the activation was -1.39% (inactive).

For the origin of these results see PubChem BioAssay AID504692 (The Scripps Research Institute Molecular Screening Center, 2011).
